Where “and” joins values, the source holds several entries; their conditions need not be identical. Equal values may be shown once. This is part of a sample that, as a whole, favours compounds with a hit. Of some 83,000 tested, about 20% had one in any assay.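 Treatment: one concentration, 48 hours, 96-well format. Scoring: percent growth, with anything below 10 considered active.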 Calls of active or inactive are those of the source.
Test system: MDA-MB-468 breast
Assay: NCI-60 one-dose screen, 48 h (100 = growth as untreated, 0 = no growth, -100 = all killed)
Conditions: 10 µM unless noted

SMILES | growth
C[Se]/C=C1/C(=O)N(c2c(Cl)cccc2Cl)c2ccccc21 | -6.67% (active)
COc1cc(/C=C(/C)[N+](=O)[O-])ccc1O | -85.4% (active) and -90.3% (active)
CCC[CH2][Sn]1([CH2]CCC)[O]C(=O)c2cccc([N+](=O)[O-])c2C(=O)[O]1 | -79.4% (active)
O=[N+]([O-])c1ccc(CI)cc1 | 75.6% (inactive)
CC(=O)Nc1ccc(Cc2ccc(NC(C)=O)cc2)cc1 | 95.6% (inactive)
CC(C)(C)C(=O)OCOP(=O)(OCOC(=O)C(C)(C)C)C1CCCN(O)C1=O (stereo unspecified) | -8.03% (active)
C[S+]1C=Cc2ccccc2C1c1ccc(Cl)cc1 (stereo unspecified) | -40.7% (active)
CCOC(=O)c1cnc(SCc2ccc(Cl)c(Cl)c2)nc1N1CC1 | -3.19% (active)
[Cl][Hg][c]1cc[c]([Hg][Cl])o1 | -0.231% (active)
ClCCN(CCCl)c1nc(Cl)c(C2CC(c3ccccc3)=NN2c2ccccc2)s1 (stereo unspecified) | 75.4% (inactive)
OC1CCCCC1N1CCC(c2ccccc2)CC1 (stereo unspecified) | 116% (inactive)
O=C(O)CNCP(=O)(O)O | 102% (inactive)
CC(=O)O[C@H](C[C@H](C(C)C)N(C)C(=O)[C@@H](NC(=O)[C@H]1CCCN1C)C(C)C)c1nc(C(=O)N[C@@H](Cc2ccccc2)C[C@H](C)C(=O)O)c(C)s1 | 18.7% (inactive)
CC(CC1CCCCC1)NCc1ccccc1 (stereo unspecified) | 102% (inactive)
COc1cc(/C=C/[N+](=O)[O-])c([N+](=O)[O-])cc1OC | -71.2% (active)
COc1ccc(/C(C)=C(\c2ccc(OCCN3CCOCC3)cc2)c2ccc(OC(=O)Cc3ccccc3)cc2)cc1 | 104% (inactive)

Source: PubChem BioAssay (NCI)
